Screening data from PubChem.
Shown are actives, neighbours in structure and some others; about 22% of the full set was active somewhere.
CYP2C9 inhib: blockers of cytochrome P450 2C9 activity – biochemical, luminescence, ADME assay, primary screen. CYP2C9 Supersomes, luciferin-H conversion. AID 777, 2007. inhibition, % at 5 µM. P11712. 20% of 96,000 active;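 active = blocking of liver enzyme CYP2C9 beyond about 50% at 5 µM, limit read from the data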
Target sequence (P11712 whole entry, looked up): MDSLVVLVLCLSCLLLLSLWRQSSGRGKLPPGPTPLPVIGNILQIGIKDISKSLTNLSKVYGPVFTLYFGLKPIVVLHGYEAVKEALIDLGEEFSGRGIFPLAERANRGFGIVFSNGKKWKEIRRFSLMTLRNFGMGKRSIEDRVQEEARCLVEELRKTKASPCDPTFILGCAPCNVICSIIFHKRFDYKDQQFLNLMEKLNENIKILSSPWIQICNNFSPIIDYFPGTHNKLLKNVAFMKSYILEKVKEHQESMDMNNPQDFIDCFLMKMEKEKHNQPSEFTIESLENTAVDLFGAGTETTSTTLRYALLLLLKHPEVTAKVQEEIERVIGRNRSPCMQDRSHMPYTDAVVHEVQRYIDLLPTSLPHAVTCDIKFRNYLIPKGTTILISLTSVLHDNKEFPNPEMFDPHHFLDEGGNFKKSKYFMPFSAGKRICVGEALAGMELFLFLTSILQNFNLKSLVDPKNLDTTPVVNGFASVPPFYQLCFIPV
CYP2C19 inhib: blockers of cytochrome P450 2C19 activity – biochemical, luminescence, ADME assay, primary screen | inhibition, % at 5 µM | CYP2C19 Supersomes, luciferin-H EGE luminescence, 30 min | P33261 | 21% of 96,000 active;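 active = CYP2C19 inhibition above a set limit at 5 µM in the primary screen, cut at about 50% in these data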
CYP2C9 activ: human CYP2C9 activators, primary screen, biochemical, luminescence; AID 1024, 2008; Cytochrome P450 2C9 (Homo sapiens), P11712; recombinant CYP2C9, luciferin-H conversion; stronger effect = higher value; factor 1 = untreated enzyme, 0 = blocked; 1.4% of 96,000 active; activation factor at 5 µM;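 active = activation factor of 2 or more for CYP2C9 at a 5 µM dose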
Measles CPE: compounds protecting cells from measles virus cytopathic effect, primary screen, measles RdRp inhibitor project, single point, MLSMR library, absorbance; 1.5% of 140,000 active; Measles virus-infected cells, CPE protection; AID 841, 2007; protection (pct of control), % at 4 µM; in the data active = protection mostly above about 24%, no sharp cut-off; inactive = mostly below about 26%
CYP2C19 act: human CYP2C19 activators, primary screen, biochemical, luminescence | recombinant CYP2C19, luciferin-H EGE luminescence; stronger effect = higher value; 0 = fully inhibited enzyme, 1 = untreated enzyme | activation factor at 5 µM | 96,000 tested, under 10 active;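 active = activation factor of at least 2 at 5 µM in the primary screen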
Large screens that a line does not name were inactive.

Cc1cccc(C)c1OCC(=O)N=Nc1c(O)[nH]c2ccc(Br)cc12	CYP2C9 inhib 88
O=C1C=C(O)CC(c2cccs2)C1 (configuration not stated)	none
Cc1cc2occ(CC(=O)Nc3nccs3)c2cc1C(C)C	none
CCOc1ccc(NS(=O)(=O)c2ccc3[nH]c(=O)oc3c2)cc1	CYP2C9 inhib 87.3, CYP2C19 inhib 88.1
Cc1sc2nc(SCC(=O)N(C)C)[nH]c(=O)c2c1C	CYP2C9 inhib 54
Cc1ccc(C(=O)Nc2nc(C)c(C)s2)o1	none
CC(C)(C)NC(=O)COC(=O)c1ccc(S(=O)(=O)N2CCCCCC2)cc1	none
O=C1c2ccc3c4c(ccc(c24)C(=O)N1NC(=O)C(F)(F)F)CC3	none
CCCCC(=O)Nc1ccc2c(c1)nc(CCN1CCOCC1)n2C	none
COc1cc2cc(C(c3nnnn3C(C)(C)C)N3CCc4ccccc4C3)c(=O)[nH]c2cc1OC (configuration not stated)	CYP2C9 inhib 81, CYP2C19 inhib 65
O=C(CCC(=O)c1cccs1)Nc1ccc(F)c(F)c1F	CYP2C19 inhib 66
CCOCCOC(=O)C1=C(C)N(C)C(=O)NC1c1cc(Cl)c(O)c(OCC)c1 (configuration not stated)	none (no result: CYP2C9 inhib, CYP2C19 inhib, CYP2C9 activ, CYP2C19 act)
CC1CCc2ccc(F)cc2N1S(=O)(=O)c1cccs1 (configuration not stated)	CYP2C19 inhib 62
N#Cc1c(-c2ccccc2)c(-c2ccccc2)nn(CC(=O)NNC(=O)Nc2ccccc2)c1=O	CYP2C9 inhib 53
O=C(O)c1cccc(-n2nnnc2SCc2ccccn2)c1	none
Cc1ccccc1-c1nnc(SCc2ccc(F)cc2)o1	none
CCOC(=O)c1c(NC(=O)CSc2nnc(-c3ccccc3C)n2C)sc(C(C)=O)c1C	CYP2C9 inhib 95, CYP2C19 inhib 84
Oc1ccccc1/C=N/Nc1ccnc(SCc2ccccc2)n1	none (no result: CYP2C9 inhib, CYP2C19 inhib, CYP2C9 activ, CYP2C19 act)
COc1ccc(OCC(=O)Nc2cccc(-c3nc4ccccc4o3)c2)cc1	none
COc1ccc(C(=O)Nc2ccccc2C(=O)N/N=C/c2cccc3ccccc23)cc1	none
COc1ccc(Nc2nc(NCc3ccco3)nc(N/N=C/c3ccccc3)n2)cc1	CYP2C9 inhib 61
Cc1ccc(S(=O)(=O)N2CCOCC2)cc1C(=O)OCC(=O)N1CCc2ccccc2C1	CYP2C9 inhib 78, CYP2C19 inhib 75
O=C(CS(=O)(=O)c1cn(Cc2ccc(Cl)cc2)c2ccccc12)N1CCCC1	CYP2C9 inhib 70, CYP2C19 inhib 76
Cn1ccc(C(=O)OCC(=O)c2ccccc2)n1	none
COc1cccc(/C=N/NC(=O)CCCC(=O)Nc2ccc(Br)cc2)c1	none (no result: CYP2C9 inhib, CYP2C19 inhib, CYP2C9 activ, CYP2C19 act)
O=C(CS(=O)(=O)Cc1ccccc1)N1CCc2ccccc21	CYP2C9 activ 2.1
COCCNC(=S)N/N=C(\C)c1ccc(-n2ccnc2)cc1	CYP2C9 inhib 99.7, CYP2C19 inhib 98.9
O=C(c1ccc(Br)o1)N(c1ccc(Br)cc1)C1C=CS(=O)(=O)C1 (configuration not stated)	CYP2C9 inhib 59, CYP2C19 inhib 86
O=C1CC(=O)CC(c2ccccc2Cl)C1	none (no result: CYP2C9 inhib, CYP2C19 inhib, CYP2C9 activ, CYP2C19 act)
Cc1noc(C)c1C(=O)N1CCN(c2ncccn2)CC1	none
ONC(=Nc1ccc(Cl)cc1)c1ccc(Cl)cc1	CYP2C9 inhib 55.4, CYP2C19 inhib 70.8
N#CC1=C(N)N=C(SCc2cccc3ccccc23)C(C(N)=O)C12CCCCC2 (configuration not stated)	CYP2C9 inhib 74, CYP2C19 inhib 72
CCOc1ccc(N=Nc2c(=O)[nH]n3c(=O)cc(C)[nH]c23)cc1	CYP2C19 inhib 63
CCCNC(=O)NC(=O)CSc1nc2ccccc2n1CC(C)C	CYP2C9 inhib 53, CYP2C19 inhib 88
Cc1cc(C)c(C#N)c(N2CCCC2)n1	none
COc1cc2c(c(OC)c1)C(c1ccncc1)CC(=O)N2 (configuration not stated)	CYP2C9 inhib 90, CYP2C19 inhib 76
O=C(COc1ccc(Cl)cc1Cl)N1CCCCCC1	none
C/C(=N/NC(=O)CCCOc1ccc(Cl)cc1Cl)c1ccc(C)o1	none (no result: CYP2C9 inhib, CYP2C19 inhib, CYP2C9 activ, CYP2C19 act)
CCCc1c(C)c2ccccc2[nH]c1=O	none
Cc1ccc(NC(=O)C2CCCN2S(=O)(=O)c2ccc3c(c2)CCC(=O)N3)cc1Cl (configuration not stated)	CYP2C9 inhib 89, CYP2C19 inhib 60
Cc1ccc(Oc2ccc(NC(=O)CCC(=O)OCC(=O)c3cccs3)cc2)cc1C	none
CSc1nsc(SCC(=O)Nc2ccc(Br)cn2)n1	CYP2C19 inhib 73
O=C(C1CC1)N1CCN=C1SCc1ccc(F)cc1	CYP2C19 inhib 91
O=C(c1cnn2c(C(F)(F)F)cc(-c3cccs3)nc12)N1CCN(C(c2ccccc2)c2ccccc2)CC1	none (no result: CYP2C9 inhib, CYP2C19 inhib, CYP2C9 activ, CYP2C19 act)
